# Where “and” joins values, the source holds several entries; their conditions need not be identical. Equal entries are not always repeated. Results filed as inconclusive are left out. Where a structure was tested more than once in an assay, its records may differ in their call. Calls of active or inactive are those of the source. The calls were made as follows: active = hit-call score of the fitted dose curve at least 0.9, where 1 is the maximum; inconclusive = response in the unintended direction; inactive = score below 0.9.
# Assays:
# [1] = target: Estrogen receptor (Homo sapiens) (UniProt P03372); assay: NVS_NR_hER: NovaScreen (NVS) Nuclear Receptor Binding Assay for human Estrogen Receptor (ER) (AID 2283348)
# How it was run: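 Radiodetection of ligand displacement in a lysate-based, cell-free format using MCF7 extracts, read at 18 hours. Duplicate 25 uM primary testing, then concentration series for actives.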
# [2] = TOX21_p53_BLA_p4_viability: Viability Assessment in the Tox21 HCT-116 p53 Agonism Beta-lactamase Assay, Phase 4 (AID 2283597);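 also: hits lower the luminescence signal meaning cytotoxicity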
# How it was run: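 Readout: ATP luminescence (CellTiter-Glo), measured 30 min after reagent addition at RT. The reagent followed a 2 h CCF4-AM incubation, and the cells had been exposed to compound for 16 h at 37C.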
# [3] = target: Cellular tumor antigen p53 (Homo sapiens) (UniProt P04637); assay: TOX21_p53_BLA_p5_ratio: Tox21 HCT-116 p53 Agonism Beta-lactamase Assay, Ratio, Phase 5 (AID 2283599)
# How it was run: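 HCT-116 cells carrying a p53-inducible beta-lactamase reporter were seeded at 4000 cells/well and dosed after 5 h with compound in DMSO (217-fold dilution). After 16 h at 37C, CCF4-AM substrate was added for 2 h, and the 460/530 nm emission ratio was scored as gain-of-signal versus DMSO.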
# [4] = TOX21_p53_BLA_p2_viability: Viability Assessment in the Tox21 HCT-116 p53 Agonism Beta-lactamase Assay, Phase 2 (AID 2283591);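 also: compound exposure lasted 16 h at 37 °C; actives lower the ATP signal meaning cytotoxicity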
# How it was run: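 HCT-116 p53-bla cells (4000/well) rested 5 h at 37C, then received compounds in DMSO (217-fold dilution) for 16 h at 37C, 5% CO2. After the CCF4 read, CellTiter-Glo was added; ATP luminescence was read after 30 min at room temperature.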
# [5] = target: Cellular tumor antigen p53 (Homo sapiens) (UniProt P04637); assay: TOX21_p53_BLA_p2_ratio: Tox21 HCT-116 p53 Agonism Beta-lactamase Assay, Ratio, Phase 2 (AID 2283592)
# How it was run: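 Plated HCT116 p53-bla cells (4000/well) received compound after 5 h, then 16 h at 37C/5% CO2. CCF4-AM added, 2 h RT. Ratio of 460 to 530 nm emission taken as the p53 reporter signal.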
# [6] = TOX21_p53_BLA_p3_viability: Viability Assessment in the Tox21 HCT-116 p53 Agonism Beta-lactamase Assay, Phase 3 (AID 2283593);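 also: cells exposed to compound for 16 h before reading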
# How it was run: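 HCT-116 cells (4000/well) rested 5 h at 37C, then got DMSO compounds by pin tool (217-fold dilution) for 16 h at 37C, 5% CO2. After the bla read, CellTiter-Glo was added and luminescence read at 30 min, room temperature.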
# [7] = target: Cellular tumor antigen p53 (Homo sapiens) (UniProt P04637); assay: TOX21_p53_BLA_p3_ratio: Tox21 HCT-116 p53 Agonism Beta-lactamase Assay, Ratio, Phase 3 (AID 2283596)
# How it was run: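 Cells were seeded at 4000/well, rested 5 h at 37C, then dosed with DMSO compound solutions (217-fold dilution) for 16 h. CCF4-AM substrate was loaded for 2 h at room temperature, and the 460/530 nm emission ratio was fitted for gain of signal versus DMSO.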
# [8] = TOX21_p53_BLA_p5_viability: Viability Assessment in the Tox21 HCT-116 p53 Agonism Beta-lactamase Assay, Phase 5 (AID 2283600)
# How it was run: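 Workflow: seed 4000 cells per well, wait 5 h, add compounds (DMSO, 217-fold dilution), incubate 16 h, load CCF4-AM 2 h, add CellTiter-Glo, read luminescence after 30 min.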
# [9] = target: Cellular tumor antigen p53 (Homo sapiens) (UniProt P04637); assay: TOX21_p53_BLA_p4_ratio: Tox21 HCT-116 p53 Agonism Beta-lactamase Assay, Ratio, Phase 4 (AID 2283601)
# How it was run: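 HCT116 cells carrying an inducible beta-lactamase reporter were plated at 4000 cells/well, rested 5 h, then exposed to compounds in DMSO (217-fold dilution) for 16 h at 37C. CCF4-AM substrate was loaded 2 h at room temperature; 460/530 nm emission ratio scored gain-of-signal versus DMSO.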
# Sequence of Cellular tumor antigen p53 (Homo sapiens) (P04637 whole entry, looked up): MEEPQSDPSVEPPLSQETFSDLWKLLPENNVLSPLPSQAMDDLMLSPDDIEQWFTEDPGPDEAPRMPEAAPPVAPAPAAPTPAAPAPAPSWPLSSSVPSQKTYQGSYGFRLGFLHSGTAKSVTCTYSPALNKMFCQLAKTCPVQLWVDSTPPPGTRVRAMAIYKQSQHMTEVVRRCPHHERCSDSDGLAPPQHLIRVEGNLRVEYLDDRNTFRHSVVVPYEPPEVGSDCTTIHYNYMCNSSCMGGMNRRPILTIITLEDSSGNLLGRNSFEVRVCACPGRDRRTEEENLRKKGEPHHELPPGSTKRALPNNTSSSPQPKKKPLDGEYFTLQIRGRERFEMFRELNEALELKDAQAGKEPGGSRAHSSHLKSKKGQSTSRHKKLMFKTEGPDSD
# Sequence of Estrogen receptor (Homo sapiens) (P03372 whole entry, looked up): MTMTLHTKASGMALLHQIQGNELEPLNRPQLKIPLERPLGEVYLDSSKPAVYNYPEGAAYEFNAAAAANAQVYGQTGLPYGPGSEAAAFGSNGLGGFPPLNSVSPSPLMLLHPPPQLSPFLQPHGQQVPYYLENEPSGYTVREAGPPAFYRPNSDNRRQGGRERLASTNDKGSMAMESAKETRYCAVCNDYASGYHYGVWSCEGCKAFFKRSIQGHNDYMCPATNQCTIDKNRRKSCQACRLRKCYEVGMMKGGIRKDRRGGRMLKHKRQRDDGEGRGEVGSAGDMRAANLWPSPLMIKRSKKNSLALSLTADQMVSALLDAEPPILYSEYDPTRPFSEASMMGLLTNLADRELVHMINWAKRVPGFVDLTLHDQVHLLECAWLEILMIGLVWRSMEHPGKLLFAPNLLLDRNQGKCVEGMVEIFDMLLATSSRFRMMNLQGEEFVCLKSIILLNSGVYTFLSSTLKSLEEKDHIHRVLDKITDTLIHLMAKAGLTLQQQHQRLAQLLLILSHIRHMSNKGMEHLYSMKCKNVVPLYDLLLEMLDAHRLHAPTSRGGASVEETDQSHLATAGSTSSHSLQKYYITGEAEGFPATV
smiles,measurement,setting,value
O=S(=O)(O)c1cc(Cl)c(Cl)cc1Cl,outcome,[1],inactive
same,outcome,[2],inactive
same,outcome,[3],inactive
S=c1nc[nH]c2nc[nH]c12,AC50,[4],1.56 µM (active)
same,outcome,[4],inactive
same,AC50,[5],7.89 µM (active) and 10.1 µM (active)
same,AC50,[6],674 nM (active) and 2.62 µM (active)
same,AC50,[7],9.95 µM (active) and 8 µM (active)
same,AC50,[2],1.65 µM (active) and 3 µM (active)
same,AC50,[3],11.1 µM (active) and 8.01 µM (active)
same,outcome,[8],inactive
same,AC50,[9],6.3 µM (active) and 6.4 µM (active)
CCCCCCC/C=C/C=O,outcome,[4],inactive
same,outcome,[5],inactive
same,outcome,[6],inactive
same,outcome,[7],inactive
same,outcome,[2],inactive
same,outcome,[3],inactive
same,outcome,[8],inactive
same,outcome,[9],inactive
COc1cc(C(=S)N2CCOCC2)cc(OC)c1OC,outcome,[4],inactive
same,outcome,[5],inactive
CCN(Cc1cccc(S(=O)(=O)O)c1)c1ccccc1,outcome,[1],inactive
same,outcome,[4],inactive
same,outcome,[2],inactive
same,outcome,[3],inactive
same,outcome,[8],inactive
C[C@H](CCC(=O)O)[C@H]1CC[C@H]2[C@@H]3CC[C@@H]4C[C@H](O)CC[C@]4(C)[C@H]3C[C@H](O)[C@]12C,AC50,[4],80.9 µM (active)
same,outcome,[4],inactive
same,AC50,[5],85.4 µM (active)
same,outcome,[5],inactive
same,AC50,[6],73.6 µM (active)
same,outcome,[6],inactive
same,AC50,[7],87.3 µM (active)
same,outcome,[7],inactive
same,AC50,[2],75.1 µM (active) and 36.4 µM (active)
same,AC50,[3],86.7 µM (active)
same,outcome,[3],inactive
same,AC50,[9],87.2 µM (active)
same,outcome,[9],inactive
COC(=O)CCCC(=O)O,outcome,[1],inactive
same,outcome,[4],inactive
same,outcome,[5],inactive
same,outcome,[6],inactive
same,outcome,[7],inactive
same,outcome,[8],inactive
same,outcome,[9],inactive
Cc1oc(C)c(C(=O)Nc2ccccc2)c1C,outcome,[1],inactive
same,outcome,[4],inactive
same,outcome,[5],inactive
same,outcome,[6],inactive
same,outcome,[7],inactive
same,outcome,[2],inactive
same,outcome,[3],inactive
same,outcome,[8],inactive
same,outcome,[9],inactive
Oc1c(I)cc(Cl)c2cccnc12,AC50,[4],8.67 µM (active)
same,outcome,[4],inactive
same,AC50,[5],7.99 µM (active)
same,outcome,[5],inactive
same,AC50,[6],12.7 µM (active)
same,outcome,[6],inactive
same,outcome,[7],inactive
same,AC50,[2],4.52 µM (active) and 18.6 µM (active)
same,AC50,[3],7.84 µM (active)
same,outcome,[3],inactive
same,outcome,[8],inactive
same,outcome,[9],inactive
Cc1cc(Br)ccc1NC(=O)CCl,outcome,[1],inactive
same,AC50,[4],69.3 µM (active)
same,AC50,[5],23.2 µM (active)
same,AC50,[6],46.1 µM (active)
same,AC50,[7],13.3 µM (active)
same,AC50,[2],58.3 µM (active)
same,AC50,[3],13.3 µM (active)
same,AC50,[8],46.1 µM (active)
same,AC50,[9],25.3 µM (active)
C[C@H](CCC(=O)O)[C@H]1CC[C@H]2[C@@H]3[C@H](O)C[C@@H]4C[C@H](O)CC[C@]4(C)[C@H]3CC[C@]12C,AC50,[4],78.5 µM (active)
same,outcome,[4],inactive
same,outcome,[5],inactive
same,outcome,[6],inactive
same,outcome,[7],inactive
same,AC50,[2],87.1 µM (active)
same,outcome,[2],inactive
same,outcome,[3],inactive
same,outcome,[9],inactive
CC(C)CC(=O)C1C(=O)c2ccccc2C1=O,outcome,[1],inactive
same,outcome,[4],inactive
same,outcome,[7],inactive
same,outcome,[3],inactive
same,outcome,[8],inactive
same,outcome,[9],inactive
COc1ccc2c(c1)c(CC(=O)OCC(=O)O)c(C)n2C(=O)c1ccc(Cl)cc1,outcome,[4],inactive
COC(=O)CCC(=O)O,outcome,[4],inactive
SC1CCCC1,outcome,[1],inactive
C=CCN1CCc2nc(N)sc2CC1,outcome,[4],inactive
same,outcome,[5],inactive
C[C@@H]1[C@H](O)[C@@H](C)/C=C/C=C/C=C/C=C/C=C/C=C/C=C/[C@H](O[C@@H]2O[C@H](C)[C@@H](O)[C@H](N)[C@@H]2O)C[C@@H]2O[C@](O)(C[C@@H](O)C[C@@H](O)[C@H](O)CC[C@@H](O)C[C@@H](O)CC(=O)O[C@H]1C)C[C@H](O)[C@H]2C(=O)O,AC50,[4],72.4 µM (active)
same,outcome,[4],inactive
same,outcome,[5],inactive
same,outcome,[6],inactive
same,outcome,[7],inactive
same,outcome,[2],inactive
same,outcome,[3],inactive
same,outcome,[8],inactive
same,outcome,[9],inactive
Oc1ccc2c(c1)Cc1ccccc1-2,AC50,[1],25 µM (active)
CCC(=O)C(=O)CC,outcome,[4],inactive
same,outcome,[6],inactive
same,outcome,[7],inactive
same,outcome,[2],inactive
same,outcome,[3],inactive
same,outcome,[8],inactive
same,outcome,[9],inactive
CCCCCCCCCCCCN(CCO)CCO,AC50,[4],69.7 µM (active)
same,AC50,[5],46.9 µM (active)
same,AC50,[6],64.3 µM (active)
same,AC50,[7],49.2 µM (active)
same,AC50,[2],53.4 µM (active)
same,AC50,[3],75.6 µM (active)
same,AC50,[8],59.3 µM (active)
same,AC50,[9],69.1 µM (active)
O=C(OCCOCCO)c1ccccc1Nc1cccc(C(F)(F)F)c1,outcome,[4],inactive
same,outcome,[5],inactive
CC(C)(C)c1ccc(C(O)CCCN2CCC(C(O)(c3ccccc3)c3ccccc3)CC2)cc1 (centres undefined),AC50,[4],34.4 µM (active)
same,outcome,[4],inactive
same,AC50,[5],42.7 µM (active)
same,AC50,[6],37.9 µM (active) and 31.8 µM (active)
same,AC50,[7],43.3 µM (active) and 39.2 µM (active)
same,AC50,[2],32.4 µM (active)
same,outcome,[2],inactive
same,outcome,[3],inactive
same,outcome,[8],inactive
same,AC50,[9],42.2 µM (active)
same,outcome,[9],inactive
CNC(=O)Nc1ccc(Cl)c(Cl)c1,outcome,[4],inactive
same,outcome,[5],inactive
same,outcome,[6],inactive
same,outcome,[7],inactive
same,outcome,[2],inactive
same,outcome,[3],inactive
same,outcome,[8],inactive
same,outcome,[9],inactive
O=[Se](O)O,AC50,[4],7.1 µM (active)
same,outcome,[4],inactive
same,AC50,[5],1.79 µM (active)
same,outcome,[5],inactive
same,AC50,[6],13.3 µM (active)
same,outcome,[6],inactive
same,AC50,[7],0.548 µM (active)
same,outcome,[7],inactive
same,AC50,[2],26 µM (active)
same,outcome,[2],inactive
same,AC50,[3],2.46 µM (active)
same,outcome,[3],inactive
same,outcome,[8],inactive
same,AC50,[9],4.23 µM (active)
same,outcome,[9],inactive
CCOc1nc2cccc(C(=O)OC(C)OC(=O)OC3CCCCC3)c2n1Cc1ccc(-c2ccccc2-c2nn[nH]n2)cc1 (centres undefined),outcome,[1],inactive
same,AC50,[4],8.23 µM (active)
same,AC50,[5],14 µM (active)
same,AC50,[6],13 µM (active)
same,AC50,[7],34 µM (active)
same,AC50,[2],13.4 µM (active)
same,AC50,[3],15.7 µM (active)
same,AC50,[8],7.02 µM (active)
same,AC50,[9],24.4 µM (active)
CCN(CC)c1ccc(N=Nc2ccc(S(=O)(=O)N(C)C)cc2)c(S(=O)(=O)NCC[n+]2ccccc2)c1,outcome,[4],inactive
CCN(CC)CCOC(=O)C(c1ccccc1)c1ccccc1,outcome,[4],inactive
CCCCCCCCOCCCN,outcome,[1],inactive
same,outcome,[4],inactive
same,outcome,[5],inactive
same,outcome,[7],inactive
same,outcome,[2],inactive
same,outcome,[3],inactive
same,outcome,[8],inactive
same,outcome,[9],inactive
CC(=O)CCc1ccc(OC(C)=O)cc1,outcome,[1],inactive
same,outcome,[4],inactive
same,outcome,[5],inactive
same,outcome,[6],inactive
same,outcome,[2],inactive
same,outcome,[3],inactive
same,outcome,[9],inactive

# Source: PubChem BioAssay (EPA / NIEHS)
